Test results published in PubChem BioAssay (NCI).
The panel holds about 83,000 compounds, 20% with a hit somewhere; the sample as a whole holds those more often.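 Results are percent growth after 48 hours of single-concentration exposure. 100 means growth as in untreated cells, lower positive values show inhibition; negative values down to -100 show cell death.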 Values without a mark were called inactive. Active and inactive are the calls of the source. Rule for the calls: active = growth percent below 10; inactive = the rest.

How the values were obtained:
Assay in all cases: NCI-60 one-dose screen, 48 h (100 = growth as untreated, 0 = no growth, -100 = all killed)
Conditions in all cases: 10 µM unless noted
NCI-H23 lung = tested on: NCI-H23 lung
NCI-H322M lung = tested on: NCI-H322M lung
HOP-62 NSCLC = tested on: HOP-62 NSCLC
NCI-H522 lung = tested on: NCI-H522 lung
A549/ATCC NSCLC = tested on: A549/ATCC NSCLC
786-0 renal = tested on: 786-0 renal
COLO 205 colon = tested on: COLO 205 colon
DU-145 prostate = tested on: DU-145 prostate
K-562 leukemia = tested on: K-562 leukemia
MALME-3M melanoma = tested on: MALME-3M melanoma
MDA-MB-231 breast = tested on: MDA-MB-231 breast
RXF 393 renal = tested on: RXF 393 renal
SF-268 CNS = tested on: SF-268 CNS
SF-295 CNS = tested on: SF-295 CNS
SF-539 CNS = tested on: SF-539 CNS
UACC-257 melanoma = tested on: UACC-257 melanoma
M14 melanoma = tested on: M14 melanoma
NCI-H226 lung = tested on: NCI-H226 lung
NCI-H460 lung = tested on: NCI-H460 lung

SMILES | growth (NCI-H23 lung) [%] | growth (NCI-H322M lung) [%] | growth (HOP-62 NSCLC) [%] | growth (NCI-H522 lung) | growth (A549/ATCC NSCLC) [%] | growth (786-0 renal) | growth (COLO 205 colon) | growth (DU-145 prostate) [%] | growth (K-562 leukemia) | growth (MALME-3M melanoma) | growth (MDA-MB-231 breast) [%] | growth (RXF 393 renal) | growth (SF-268 CNS) [%] | growth (SF-295 CNS) | growth (SF-539 CNS) | growth (UACC-257 melanoma) [%] | growth (M14 melanoma) | growth (NCI-H226 lung) [%] | growth (NCI-H460 lung)
Nc1c(C(=O)C[C@@H](N)CO)ccc2c1C(=O)CCO2 | 55.2 | 16.7 | 28.1 | 45.1% | 40.4 | 78.6% | 46.9% | 42.9 | 33.4% | 48.2% | 61 | 90.7% | 43.6 | 48.3% | 41.3% | 65.4 | 48.6% |  | 
CC(C)(C)c1ccc(C(=O)Nc2sc3cc(O)ccc3c2C(N)=O)cc1 |  | 86.2 | 106 | 64.9% | 82.5 | 70.3% | 57.2% | 69.7 |  | 94% | 76 | 70.6% | 92.4 | 63.5% | 53.9% | 95.2 | 22.1% | 101 | 51.2%
O=C(Nc1ccccc1)c1cc2ccccc2s1 |  | 75.6 | 94.5 | 82.4% | 69.4 | 92.8% | 95.1% | 103 | 87.1% | 108% | 78.2 | 110% | 95.6 | 96.8% | 110% | 95.1 | 75.5% | 88.4 | 39.7%
FC(F)(F)c1nn[nH]n1 |  | 111 | 125 | 102% | 94.1 | 107% | 122% | 99.5 | 113% | 100% | 116 | 104% | 94.5 | 106% | 106% | 110 | 112% | 94.8 | 
O=C1SCN(Cc2ccccc2)CN1Cc1ccccc1 |  | 95.3 | 102 | 26.3% | 99.1 | 114% | 116% | 95.4 | 46.3% | 101% | 86.9 | 108% | 96.2 | 110% | 104% | 70.9 | 99.1% | 96.2 | 107%
C=C1C(=O)O[C@H]2[C@H]1CC/C(COC(=O)NCc1cccc(OC)c1)=C\CC[C@@]1(C)O[C@@H]21 |  | 90.6 | 65.6 | -70.3% (active) | 50.7 | -48.9% (active) | -71.3% (active) | 19.7 | 4.46% (active) | -26.4% (active) | 64.4 | -57.1% (active) | 58.2 | 71.5% | 21.4% | 25.4 | -7.62% (active) | 67.3 | 55%
COc1cc(/C=C/c2cc(/C=C/c3ccc(O)c(OC)c3)n(C(=O)c3ccccc3Br)n2)ccc1O |  | 39.5 | 43.5 | 4.2% (active) | 41.7 | 9.91% (active) | 23.9% | 28.9 | 3.62% (active) | 23.4% | 39.7 | -3.83% (active) | 28 | -29.7% (active) | 4.02% (active) | 87.1 | 5.42% (active) | 38.5 | 9.15% (active)
COc1ccc(-c2cc(C(=O)Nc3ccc(C)cc3)nc3[nH]c(=O)sc23)cc1 |  | 78.5 | 84.7 | 24.3% | 50.6 | 65.2% | 78.8% | 89.6 | 61.9% | 73.3% | 86.3 | 85.8% | 88.7 | 70.7% | 75.6% | 51.4 | 70.8% | 80.1 | 68.8%
CCOC(=O)C1OC2(CCCC2)OC1C(=O)OCC (centres undefined) |  | 94.3 | 103 | 90.5% | 102 | 100% | 111% | 125 | 112% | 107% | 95.7 | 104% | 114 | 126% | 114% | 97.7 | 105% | 97.1 | 116%
